Test results taken from PubChem BioAssay AID1415 (NMMLSC, 2008).
Screen size: about 220,000 compounds; about 710 (0.32%) were called active. Cut-off read from the data, not from the text of the source: active = binding response below about 49% or above about 150%; inactive = in between. The entries come from a sample that favours actives as a whole.

target: Guanine nucleotide-binding protein G(o) subunit alpha (Homo sapiens) (UniProt P09471); experiment: RGS4-Galphao interaction inhibitors and enhancers – biochemical, multiplexed bead flow cytometry, primary screen (AID 1415); conditions: at 10 µM, actives lie on both sides;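 note: fluorescent Galphao activated with aluminum fluoride binding bead-coupled RGS4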
Sequence (P09471 whole entry, looked up): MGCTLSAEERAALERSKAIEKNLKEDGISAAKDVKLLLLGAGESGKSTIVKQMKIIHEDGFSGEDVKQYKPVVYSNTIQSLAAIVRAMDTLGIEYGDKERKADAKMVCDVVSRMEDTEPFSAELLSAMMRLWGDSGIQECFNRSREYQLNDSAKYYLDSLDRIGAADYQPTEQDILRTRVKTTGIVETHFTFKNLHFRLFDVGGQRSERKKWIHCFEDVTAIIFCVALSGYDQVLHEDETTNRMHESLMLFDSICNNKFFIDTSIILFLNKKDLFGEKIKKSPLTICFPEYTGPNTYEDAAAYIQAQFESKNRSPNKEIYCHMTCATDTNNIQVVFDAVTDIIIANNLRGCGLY

SMILES | binding response (% of control)
CCOC(=O)c1ccc(NC(=O)c2nc[nH]c2C(=O)N[C@@H](CCCCNC(=O)OC(C)(C)C)C(=O)OC(C)(C)C)cc1 | 96.7% (inactive)
O=C(CSc1ccc([N+](=O)[O-])cn1)Nc1ccc(N2CCOCC2)c(Cl)c1 | 94.7% (inactive)
COc1ccc(/C(O)=C2\C(=O)C(=O)N(Cc3ccco3)C2c2ccc(OC)cc2OC)cc1 (configuration not stated) | 99.5% (inactive)
COc1ccc(CCNS(=O)(=O)c2cccc3cccnc23)cc1OC | 97.9% (inactive)
Cc1ccc(NC(=O)Nc2cccc(C(F)(F)F)c2)nc1 | 99.7% (inactive)
Cc1cc(C)n(-c2ccc3nncn3n2)n1 | 97.6% (inactive)
COc1ccc(OC)c(/C=N/NC(=O)CSc2nnc(C)n2-c2ccccc2)c1 | 96.1% (inactive)
COC(=O)CCCC1=CC2=CC(=O)C(C)(OC(=O)c3cccs3)C(=O)C2=CN1c1cccc(C#N)c1 (configuration not stated) | 96% (inactive)
COc1ccc(CC(=O)N/N=C(\C)c2ccccn2)cc1 | 91.7% (inactive)
COc1ccc(C(=O)COC(=O)c2ccc3ccccc3n2)cc1 | 36.8% (active)
O=C(Nc1cc(Cl)cc(Cl)c1)C(NCCCO)c1ccccc1 (configuration not stated) | 102% (inactive)
Cc1[nH]c2ccccc2c1/C=N/NC(=O)CNC(=O)c1ccc2c(c1)OCO2 | 111% (inactive)
Cc1nc2cc(NC(=O)Nc3cccc(F)c3)ccc2n1C | 91.6% (inactive)
CC(NC(=O)C(=O)Nc1nccs1)c1ccccc1 (configuration not stated) | 94.3% (inactive)
O=C(CN(C(=O)c1csnn1)c1cccc(F)c1)NCc1ccc(F)cc1 | 97.4% (inactive)
CCOc1ccccc1NC(=O)c1cc(S(=O)(=O)N2CCC3(CC2)OCCO3)ccc1F | -0.18% (active)
COc1cc(C(=O)OCc2ccc([N+](=O)[O-])cc2)cc(OC)c1OC | 98.2% (inactive)
C#CCO[C@@H]1C[C@H](n2cnc3c(=O)[nH]c(NC(=O)C(C)C)nc32)O[C@@H]1CO | 81.4% (inactive)
CCOc1ccc(-c2c(C)n([O-])c3c([n+]2=O)CCCC3)cc1 | 102% (inactive)
CCCn1c(SCC(=O)N2CCc3ccccc32)nnc1-c1ccncc1 | 99.9% (inactive)
CCc1c(C)nc2cc(-c3cccs3)[nH]n2c1=O | 93.5% (inactive)
Cc1c(S(=O)(=O)NCc2ccccc2)c(=O)n(C)c(=O)n1C | 103% (inactive)
O=C(CN1CCCCC1)N1c2ccccc2Sc2ccc(C(F)(F)F)cc21 | 21.1% (active)
COc1ccc(COCCN2CCN(S(=O)(=O)c3ccccc3)CCC2=O)cc1 | 84% (inactive)
COc1cccc(C(=O)NCCSc2ccc(Br)cc2)c1 | 19.5% (active)
Cc1cccc(NC(=O)CSc2nnc(CCNC(=O)OC(C)(C)C)o2)c1C | 93.8% (inactive)
COc1ccc(CCNC(=O)C2CC3Cn4c(nc5cc(C)c(C)cc54)C3N2C)cc1 (configuration not stated) | 103% (inactive)
